Screening data: PubChem BioAssay, National Center for Advancing Translational Sciences (NCATS)
An excerpt weighted towards active compounds, which were near 21% of everything screened.
CHX counter: affects cycloheximide protein synthesis inhibition readout, counter-screen; cell reporter, cycloheximide protein synthesis inhibition counterscreen; max response, %; hit rate 12% among 300,000; AID 2314; in the data active = max response mostly above about 13%, no sharp cut-off; inactive = mostly below about 14%; also: read at 38.3 µM for the half of the compounds with a filed dose; 0% is about no effect
Pf growth 48h: P. falciparum growth inhibition at 48 hours (one generation); Potency, µM (top dose mostly 28.7 µM), for inactives: at the highest dose activity change, negative = inhibition, hits mostly inhibitors; P. falciparum luciferase growth in erythrocytes, 48 h; hit rate 5.9% among 310,000; also: potency is read from the fitted curve at half-maximal effect; % is scaled to controls: 0 for no effect and ±100 for the full control effect
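Erythrocytes infected with P. falciparum carrying an integrated firefly luciferase reporter (2% hematocrit, 0.1% parasitemia final) were exposed to compounds in RPMI 1640 with 0.5% Albumax at 37 C, 5% CO2. Growth inhibition was scored as reduced luminescence.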
Shiga inhibitor: inhibitors of Shiga toxin in Vero cells; AID 2315; Vero cells, Shiga toxin protein synthesis inhibition reporter; hit rate 9.2% among 290,000; inhibition, % at 38.7 µM; in the data active = inhibition mostly above about 28%, no sharp cut-off; inactive = mostly below about 43%; also: 0% is about no effect
NS1 function inh: influenza NS1 inhibition. Potency, µM (top dose mostly 46.1 µM), for inactives: at the top dose activity, positive = more growth. hit rate 0.4% among 270,000; calls by dose curve; also: potency is read from the fitted curve at half-maximal effect; actives are rising curves; nearly all actives have a fitted effect of over 50% in size
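In this qHTS, NS1 from influenza A is expressed in budding yeast, where it slows growth. Cells are switched from glucose to 2% galactose medium (pH 6.0, -URA), treated with compound, and growth recovery is read at OD600.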
Pf growth 96h: inhibits malaria parasite growth, 96 h; P. falciparum luciferase reporter growth, 96 h; Potency, µM (doses to about 28.7 µM), for the others: at the top dose activity change, negative = inhibition, hits mostly inhibitors; hit rate 6.9% among 320,000; AID 504834; also: potency is read from the fitted curve at half-maximal effect; % is scaled to controls: 0 for no effect and ±100 for the full control effect
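Parasite growth measured via integrated firefly luciferase reporter in P. falciparum. Infected erythrocytes at 2% hematocrit, 0.05% parasitemia final were treated 96 hours at 37 C under 5% CO2, and luminescence was read.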
Giardia FBPA inh: blocks Giardia fructose-bisphosphate aldolase activity; purified Giardia FBPA; Potency, µM (doses to about 59.6 µM), without a hit: at the highest dose activity, negative = inhibition, hits mostly inhibitors; hit rate 0.71% among 290,000; also: potency is read from the fitted curve at half-maximal effect; % is scaled to controls: 0 for no effect and ±100 for the full control effect; nearly all actives have a fitted effect of over 55% in size
Target sequence (A8B2U2 whole entry, looked up): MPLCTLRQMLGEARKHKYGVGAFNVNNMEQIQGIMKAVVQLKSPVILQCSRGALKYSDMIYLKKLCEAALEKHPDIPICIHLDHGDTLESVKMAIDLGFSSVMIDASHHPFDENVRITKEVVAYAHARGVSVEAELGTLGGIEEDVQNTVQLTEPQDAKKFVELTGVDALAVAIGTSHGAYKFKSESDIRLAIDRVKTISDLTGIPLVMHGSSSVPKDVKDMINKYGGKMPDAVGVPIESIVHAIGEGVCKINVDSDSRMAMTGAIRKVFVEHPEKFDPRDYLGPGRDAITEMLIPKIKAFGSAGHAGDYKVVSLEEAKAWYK
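Giardia FBPA (40 nM reagent) was preincubated 10 min at RT with compound (up to 57.5 uM final), then substrate plus GAPDH/TPI/NAD/arsenate coupling system with diaphorase/resazurin was added; resorufin fluorescence (525/598 nm) was read after 20 min.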
* marks the source's active call; other numbers are inactive results; i = inactive; ? = inconclusive; . = no result given; [ ] = remark or other dose. Unless noted, calls follow the shape of the dose curve; as a rule, active = well fitted curve in the direction sought with a large enough effect; inconclusive = small, poorly fitted or top-dose-only effect, or another doubt; inactive = no such curve, though single readings can be large; an effect the other way counts as inactive or inconclusive.

SMILES	CHX counter	Pf growth 48h	Shiga inhibitor	NS1 function inh	Pf growth 96h	Giardia FBPA inh
Cc1ccc(S(=O)(=O)c2cc3ccc(O)cc3oc2=O)cc1C	2	1%[0.00184 µM]	-4	4%	-21%	3%
Cc1ccc(CNS(=O)(=O)c2cc3c4c(c2)CCN4C(=O)CC3)cc1	.	67%	.	.	13%	.
C/C(=N\OCC(=O)NCC(F)(F)F)c1cc2ccccc2o1	53*	89%	71*	1%	56%	2%
COC(=O)C1=C(C)OC(N)=C(C#N)C1c1cccnc1 (configuration not stated)	1	-14%	-7	14%	.	?
CN(C)Cc1ccc(C(C)(C)C)cc1-c1cc(C(C)(C)C)ccc1CN(C)C	.	.	.	-8%	.	.
COc1ccc(NC(=O)c2ccc(-c3ccccc3C(F)(F)F)o2)cc1	10	21%	18	-21%	-5%	-2%
COc1cc(/C=N/N=C(\N)c2nonc2N)cc(OC)c1O	47*	71%	79*	0%	52%	-17%
CCOc1ccc(C(=O)Nc2cccc(C(=O)O)c2)cc1Cl	38*	i	59*	.	i[5.75 µM]	16%
O=C(CN1CCOCC1)N/N=C/c1cc2ccccc2nc1Cl	10	24%	9	22%	1.5µM*	-1%
COc1ccc2c(c1)c(CC(=O)Nc1ccccc1OC)c(C)n2C(=O)c1ccc(Cl)cc1	-3	0%	-3	23%	5.2µM*	3%
CCN(CC)c1ccc2cc(C(N)=O)c(=O)oc2c1	23*	109%	12	-14%	10µM*	-4%
N=c1c(C(=O)NC2CCCC2)cc2c(=O)n3ccccc3nc2n1CC1CCCO1 (configuration not stated)	-5	13µM*	-11	0%	?	-8%
Cc1ccc(S(=O)(=O)Nc2ccc3c(c2)n(C)c(=O)n3C)cc1	-1	15%	4	0%	88%	-6%
O=C(O)CN1C(=O)CSc2ccccc21	-1	4%	-5	-6%	?	4%
O=C(CC(C(=O)O)c1cccc(Cl)c1)c1ccccc1 (configuration not stated)	1	-6%	-3	-1%	25%	-5%
COc1cc(OC)c(OC)cc1/C=C1/Cc2ccccc2C1=O	-5	4%	-6	6%	?	8%
COc1ccc(CN2CCNC(=O)C2CC(=O)NCCc2nc(C)c(C)s2)cc1C (configuration not stated)	1	-15%	-6	9%	-27%	-15%
O=C1CN(C(=O)/C=C/c2ccc(Br)cc2)CCN1	17*	16%[0.00184 µM]	25	-1%	38%	8%
CC(=O)Nc1ccc(S(=O)(=O)NNc2cccc(C)c2)cc1	5	37%	28	-2%	44%	.
Cc1ccc(-c2nnc(SCC(=O)Nc3nccs3)n2N)cc1	30*	47%	43*	6%	92%	-1%
O=C(COC(=O)c1cccnc1Cl)c1cccc(Cl)c1	34*	.	39*	-4%	-14%	-1%
Cc1ccc(NC(=O)CSc2nnc([C@@H](N)Cc3c[nH]c4ccccc34)o2)c(C)c1	-7	?	56	29%	9.3µM*	-1%
CCCCOc1ccc(C2(C(=O)O)CCCC2)cc1	-3	7%	-4	-104%	?	5%
N#Cc1c(N2CCCC2)nc(N)c2c(N)nc(N3CCCC3)cc12	31*	?	47*	-40%	?	?
COc1cc(/C=C/C(=O)c2cccs2)cc(OC)c1OC	.	.	.	.	.	-10%
SMILES	CHX counter	Pf growth 48h	Shiga inhibitor	NS1 function inh	Pf growth 96h	Giardia FBPA inh
O=C(CCc1ccccc1)NCCSCc1c(F)cccc1Cl	23*	-14%	14	-38%	?	2%
Nc1ncnc2nn([C@H]3O[C@@H](CO)[C@@H](O)[C@H]3O)nc12	.	.	.	-1%	.	.
CCOC(=O)c1sc(NC(=S)NC(=O)c2ccccc2)nc1C	42*	245%	165*	.	24%	?
COC(=O)C1=C(O)/C(=C\c2ccc(OCC(=O)Nc3ccc(OC)cc3)cc2)N=C1C	-1	?	-7	8%	?	.
CCOC(=O)N1CCN(C(=O)c2nn(C)c3c2CSc2ccccc2-3)CC1	2	?	9	-13%	56%	-3%
N#CC1=C(N)Oc2c(ccc3cccnc23)C1c1ccccc1 (configuration not stated)	-1	13µM*	-4	-4%	?	-11%
CN(C)Cc1c(O)c(Cl)cc2c3c(c(=O)oc12)CCCC3	-4	.	-8	2%	-21%	?
CCc1ccc(-c2nc(SCC(=O)c3c(N)n(C4CC4)c(=O)[nH]c3=O)n[nH]2)cc1	.	75%	.	.	70%	.
CCCn1c(SCC(=O)N2c3ccccc3CC2C)nnc1-c1ccco1 (configuration not stated)	-2	12µM*	-3	-9%	?	0%
Cc1cccc(NC(=O)c2ccc(OC3CSC3)cc2)c1	43*	159%	62*	3%	?	0%
O=C(COc1ccccc1F)N1CCc2ccccc2C1	-3	12%	-6	1%	11%	-6%
COc1ccc(NC2CCCN(C(=O)c3ccccc3N3CCOCC3)C2)cc1OC (configuration not stated)	15	-17%	6	-2%	21%	?
CCOc1ccc(CCNC(=O)Cc2ccc(NC(=O)C3=C(C)OCCS3)cc2)cc1	21	24%	47*	12%	-38%	.
CCn1c(SCC(=O)Nc2ccc3c(c2)OCO3)nnc1C(C)C	-2	35%	-8	-4%	-4%	-2%
O=C(O)c1cc(N/N=C/C=C/c2ccccc2)ccc1Cl	40*	i	172*	15%	i	6%
Cc1ccc(-n2ncc(C(=O)NCC3CCN(C4CCCC4)C3)c2C2CCN(C(=O)OC(C)(C)C)CC2)cc1 (configuration not stated)	-7	?	-5	-2%	?	-22%
CC(=O)Nc1ccc(NC(=O)C(C)OC(=O)CNC(=O)c2ccc(-c3ccccc3)cc2)cc1 (configuration not stated)	.	5%	.	.	38%	.
CC(=O)c1ccc(-c2ccc(C(=O)N3CCC(C(N)=O)CC3)o2)cc1	.	43%	.	.	98%	.
CCOc1ccc(NC(=O)CSc2nc3c(c(=O)n2C)SC(C)C3)cc1 (configuration not stated)	-3	13µM*	-5	?	7.4µM*	8%
COc1ccc(NC(=O)CCC(=O)N(Cc2ccc(OC)c(OC)c2)c2nccs2)c(OC)c1	-2	7%	-16	-3%	2.9µM*	-2%
CN(Cc1ccco1)c1ncncc1-c1cccc(C#N)c1	.	.	.	.	.	-18%
Cc1cc(C)n(-c2nc3ccccc3c(=O)n2OCc2ccc(F)cc2)n1	18*	?	22	-33%	8.3µM*	-14%
CCC(=O)Nc1cccc(NC(=S)NC(=O)c2ccccc2)c1	54*	151%	16*	-1%	342%	?
C=CCc1ccccc1OCC(=O)NNC(=S)NCc1ccccc1	-1	37%	-7	?	10µM*	.
CCN(CC)c1cc(C)c(C#N)c2nc3ccccc3n12	-2	5.9µM*	-4	2%	?	13%
CCCc1cc(=O)oc2c3c(cc(OCC(=O)NCc4ccncc4)c12)OC(C)(C)CC3	-2	-33%	-3	-51%	?	13%
COCCn1c(=O)c(-c2ccc(F)cc2)nc2cnc(Oc3cccc(Cl)c3)nc21	.	.	.	.	.	-1%
